Results published in PubChem BioAssay (Tox21).
Several values for one entry are separate records, joined by “and”; a condition that tells them apart may be missing. Identical values can stand only once. Records with an inconclusive call do not appear. A call without a number means that no potency is given here. A number with no mark means an inactive call. Activity calls are given as the source filed them. The call rests on the fitted dose curve; in most records, active means well fitted cell-killing curve with a large enough effect in the repeat runs; inconclusive means weak or mixed curves, or effect the other way; inactive means flat fitted curve, though single readings scatter.

Tests used:
[1] = cAMP Responsive Elements (CRE) small molecule antagonists, cell-based qHTS assay: qHTS cell viability counter screen (AID 2060913); details: CRE-bla HEK293T viability, CellTiter-Glo luminescence, 5 h; series mostly up to 92.4 µM; further: nearly all actives have a fitted effect of over 40% in size
Procedure, shortened: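 CRE-bla HEK293T cells (2,000/well, 18 h) given compound plus NKH477 0.25 uM final for 3 h at 37C; viability counter-screen by CellTiter-Glo luminescence in same wells after 30 min.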

[2] = cAMP Responsive Elements (CRE) small molecule agonists, cell-based qHTS assay: qHTS cell viability counter screen (AID 2060914); details: CRE-bla HEK293T viability, CellTiter-Glo luminescence, 5 h; series mostly up to 92.4 µM;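 further: viability read after 3 h of compound exposure; nearly all actives have a fitted effect of over 50% in size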
Procedure, shortened: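 Cells are seeded and incubated 18 h, treated with compounds in DMSO for 3 h, read for the bla reporter, then given CellTiter-Glo; luminescence is measured after 30 min at room temperature.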
Potency means the concentration at half of the fitted maximal effect.

SMILES | Potency [1] | Potency [2] | viability change, negative = cytotoxic [1] | activity change, negative = cytotoxicity [2]
OC/C=C/CO | inactive | inactive | – | –
CCCCC(CC)COC(C)=O (configuration not stated) | inactive | inactive | – | –
Oc1ccc2c(c1)Cc1ccccc1-2 | inactive | inactive | – | –
CCOC(=O)c1ccc(C)cc1 | inactive | inactive | – | –
CCCCCC(CO)CCC (configuration not stated) | inactive | inactive | – | –
C#CC1(O)CC[C@H]2[C@@H]3CCC4=CCCC[C@@H]4[C@H]3CC[C@@]21C (some centres not stated) | inactive | inactive | – | –
C=CC(C)=CCC=C(C)C | inactive | inactive | – | –
Cc1ccc(C)c(C)c1 | inactive | inactive | – | –
CC(C)(c1ccc(Oc2ccc3c(c2)C(=O)OC3=O)cc1)c1ccc(Oc2ccc3c(c2)C(=O)OC3=O)cc1 | inactive | inactive | – | –
CCCCCCCCCCCCCCCC[N+](C)(C)Cc1ccccc1 | 63.1 µM (active) and 49.4 µM (active) and 33.5 µM (active) | 70.8 µM (active) and 44.1 µM (active) and 26.6 µM (active) | – | –
Cc1c(C)c2c(c(C)c1O)CCC(C)(COc1ccc(CC3SC(=O)NC3=O)cc1)O2 (configuration not stated) | inactive | inactive | – | –
CCCCCCCCCCCCCCCC(=O)NCCO | inactive | inactive | – | –
O=C1c2ccccc2C(=O)c2c1ccc(O)c2O | inactive | inactive | – | –
O=C(CCCCCCCCC#CI)Oc1ccccc1 | inactive | inactive | – | –
CN(C)CCC(c1ccc(Cl)cc1)c1ccccn1 (configuration not stated) | inactive | inactive | – | –
CC(=O)CCc1ccc(O)cc1 | inactive | inactive | – | –
O=C1OC2(c3ccccc31)c1ccc(O)c(Br)c1Oc1c2ccc(O)c1Br | inactive | inactive | – | –
CC(N)C12CC3CC(CC(C3)C1)C2 (configuration not stated) | inactive | inactive | – | –
CC(C)C(=O)OCc1ccccc1 | inactive | inactive | – | –

SMILES | Potency [1] | Potency [2] | viability change, negative = cytotoxic [1] | activity change, negative = cytotoxicity [2]
C=CCc1ccc(O)c(OC)c1 | inactive | inactive | – | –
CCCCCCCC/C=C\CCCCCCCCN | inactive | inactive | – | –
Cn1cccc1 | inactive | inactive | – | –
Nc1cc([N+](=O)[O-])cc(Cl)c1O | inactive | inactive | – | –
O=C(c1cc(O)c(O)c(O)c1)c1ccc(O)c(O)c1O | inactive | inactive | – | –
C/C=C(\C)C(=O)OC/C=C(\C)CCC=C(C)C | inactive | inactive | – | –
C[C@]12CCC(=O)C=C1CC[C@@H]1[C@@H]2CC[C@@]2(C)[C@H]1CC[C@]2(O)C(=O)CO | inactive | inactive | – | –
COC(=O)c1cc(Cl)c(NC(C)=O)cc1OC | inactive | inactive | – | –
C1COCCN1 | inactive | inactive | – | –
Cc1cccc(C)c1NC(=O)CN1CCN(CCCC(c2ccc(F)cc2)c2ccc(F)cc2)CC1 | inactive | inactive | – | –
CN(C)C(=O)Oc1ccc[n+](C)c1 | inactive | inactive | – | –
N=C(N)S(=O)O | inactive | inactive | – | –
NC[C@H]1O[C@H](O[C@H]2[C@H](O)[C@@H](O[C@H]3O[C@H](CO)[C@@H](O)[C@H](N)[C@H]3O)[C@H](N)C[C@@H]2N)[C@H](O)[C@@H](O)[C@@H]1O | – | – | -0.639% [at 8.39 µM] | 14.7% [at 8.39 µM]
CC1=CC2C3CC(C=C3C)C2C1 (configuration not stated) | inactive | inactive | – | –
O=C1CCc2cc(OCCCCc3nnnn3C3CCCCC3)ccc2N1 | inactive | inactive | – | –
Cc1cc(-c2ccccc2)nnc1NCCN1CCOCC1 | inactive | inactive | – | –
COCCOCCOCCOC | inactive | inactive | – | –
CC1=C(CC=O)C(C)(C)CCC1 | inactive | inactive | – | –
Cc1onc(-c2ccccc2)c1C(=O)Cl | inactive | inactive | – | –

SMILES | Potency [1] | Potency [2] | viability change, negative = cytotoxic [1] | activity change, negative = cytotoxicity [2]
CCCCCCCC/C=C\CCCCCCCC(N)=O | inactive | inactive | – | –
Nc1c[n+](N2CCOCC2)no1 | inactive | inactive | – | –
Cc1c(C(=O)O)cccc1[N+](=O)[O-] | inactive | inactive | – | –
COc1cccc2sc(N)nc12 | inactive | inactive | – | –
O=C(NC(Cc1cc(=O)[nH]c2ccccc12)C(=O)O)c1ccc(Cl)cc1 (configuration not stated) | inactive | inactive | – | –
OC[C@@H](O)C(O)[C@@H](O)CO (some centres not stated) | inactive | inactive | – | –
O=C(O)c1nc(Cl)c(Cl)c(Cl)c1Cl | inactive | inactive | – | –
O=c1c(-c2ccc(O)cc2)coc2cc(O)ccc12 | inactive | inactive | – | –
CC(=O)c1ccc2c(c1)N(CCCN(C)C)c1ccccc1S2 | inactive | inactive | – | –
c1ccc(Nc2ccccc2)cc1 | inactive | inactive | – | –
CCO[Si](CCCCl)(OCC)OCC | inactive | inactive | – | –
CCCCCCCCCCCC(=O)OCC | inactive | inactive | – | –
CC[N+](CC)(CC)CCOC(=O)C(C1CCCC1)C1CCCC1 | inactive | inactive | – | –
CN1CCN(C(c2ccccc2)c2ccccc2)CC1 | inactive | inactive | – | –
NC(Cc1ccc(F)cc1)C(=O)O (configuration not stated) | – | – | 19.3% [at 8.39 µM] | 0.316% [at 8.39 µM]
NC(=O)c1cccc([N+](=O)[O-])c1 | inactive | inactive | – | –
Clc1ccccc1CN1CCc2sccc2C1 | inactive | inactive | – | –
O=C1c2ccccc2C(=O)C1c1ccc2ccccc2n1 | inactive | inactive | – | –
